The sample as a whole holds a higher share of hits than the screen did.
Shiga inhibitor = inhibitors of Shiga toxin in Vero cells; Vero cells, Shiga toxin protein synthesis inhibition reporter; 9.2% of 290,000 active; inhibition, % at 38.7 µM; in the data active means inhibition mostly above about 28%, no sharp cut-off; inactive means mostly below about 43%; further: 0% is about no effect
VACV mCherry inh = vaccinia inhibition (mCherry reporter); Vaccinia virus mCherry reporter infection, fluorescence; Potency, µM (series often up to 36.5 µM), for the others: top-dose activity change, negative = inhibition, most hits filed as inhibitors; 0.63% of 310,000 active; AID 720579; calls by dose curve; tested in A549 cells; further: potency means the concentration at half of the fitted maximal effect; on the % scale 0 is the no-effect control and ±100 the full control effect; nearly all actives have a fitted effect of over 35% in size
Cycloheximide cs = counter-screen hit for Shiga toxin inhibitors, cycloheximide | cell reporter, cycloheximide protein synthesis inhibition counterscreen | 12% of 300,000 active | max response, %; in the data active means max response mostly above about 13%, no sharp cut-off; inactive means mostly below about 14%; further: read at 38.3 µM for the half of the compounds with a filed dose; 0% is about no effect
LASV entry inh = inhibitors of Lassa virus binding or cell entry; Lassa virus pseudotype entry inhibition, cell reporter; Potency, µM (series often up to 37.9 µM), for inactives: at the top dose activity change, negative = inhibition, hits mostly inhibitors; 1.2% of 300,000 active; AID 540256; calls by dose curve; tested in HEK293 cells; further: potency means the concentration at half of the fitted maximal effect; on the % scale 0 is the no-effect control and ±100 the full control effect; nearly all actives have a fitted effect of over 50% in size
Vaccinia Venus = vaccinia inhibition (Venus reporter). 0.46% of 330,000 active. Vaccinia virus Venus reporter expression, fluorescence. Potency, µM (titrated, usually from 36.5 µM), without a hit: at the highest dose activity change, negative = inhibition, actives largely listed as inhibitors; calls by dose curve; tested in A549 cells; further: potency means the concentration at half of the fitted maximal effect; on the % scale 0 is the no-effect control and ±100 the full control effect; nearly all actives have a fitted effect of over 30% in size
Marburg entry inh = inhibitors of Marburg virus binding or cell entry; Marburg virus pseudotyped entry inhibition, cell reporter; 1.8% of 300,000 active; AID 540276; Potency, µM (titrated, usually from 37.8 µM), without a hit: top-dose activity change, negative = inhibition, most hits filed as inhibitors; calls by dose curve; tested in HEK293 cells; further: potency means the concentration at half of the fitted maximal effect; on the % scale 0 is the no-effect control and ±100 the full control effect
An asterisk follows results filed as active; [ ] = dose if it differs, or a comment.

Cc1ccc2c(c1)/C(=C/c1ccccc1C)C(=O)N2 was read as Shiga inhibitor 4, VACV mCherry inh -19%, Cycloheximide cs -2, LASV entry inh inconclusive, Vaccinia Venus inconclusive and Marburg entry inh 11µM*.
Screening CCOC(=O)N1CCN(C(=O)Nc2ccc3nc(C)sc3c2)CC1 returned Shiga inhibitor 31, VACV mCherry inh inconclusive, Cycloheximide cs 17*, LASV entry inh -14%, Vaccinia Venus -15% and Marburg entry inh -1%[46.1 µM].
Screening CSc1nc2ccc(NC(=O)c3ccc(Cl)s3)cc2s1 returned Shiga inhibitor 19, VACV mCherry inh -19%, Cycloheximide cs 3 and Vaccinia Venus -22%.
Screening COc1ccc(N=C2SCC(c3ccc(C)cc3)=NN2CCO)cc1 returned Shiga inhibitor 4, VACV mCherry inh inactive, Cycloheximide cs 1, LASV entry inh inconclusive, Vaccinia Venus -7% and Marburg entry inh inconclusive.
`Cc1ccc(CCC(=O)Nc2ccc(N(C)C)cc2)o1` gave Shiga inhibitor 54* and Cycloheximide cs 31*.
For COc1ccccc1Nc1nc(-c2cccnc2)cs1 the results were Shiga inhibitor 36*, VACV mCherry inh -20%, Cycloheximide cs 34*, LASV entry inh 4%, Vaccinia Venus -24% and Marburg entry inh -22%.
Cn1cc(-c2cc3n(n2)CCC(=O)N3CCCC(=O)Nc2ccccc2Cl)c2ccccc21 was read as VACV mCherry inh -24%, LASV entry inh -25%[46.1 µM] and Vaccinia Venus -11%.
For CN(C)S(=O)(=O)c1ccc(C(=O)OCc2ccc(C#N)cc2)cc1 the results were Shiga inhibitor -3, Cycloheximide cs -3, LASV entry inh -4%, Vaccinia Venus -15% and Marburg entry inh 1%.
Screening NC1=NC(=O)/C(=C\c2ccc(-c3ccc(Cl)cc3)o2)S1 returned Shiga inhibitor 30*, VACV mCherry inh inactive, Cycloheximide cs 13* and Vaccinia Venus -7%.
`COc1ccc2[nH]cc(CCNCc3cccnc3)c2c1` gave Shiga inhibitor -9 and Cycloheximide cs -3.
CCCc1ccc(-c2cc(NC(=O)CSc3n[nH]c(N)n3)n(-c3ccccc3)n2)cc1 was read as Shiga inhibitor 37, Cycloheximide cs 15, LASV entry inh 2% and Marburg entry inh inconclusive.
OC(COc1ccc(OCc2ccccc2)cc1)CN1CCCCC1 (stereo unspecified) was read as Shiga inhibitor 74*, VACV mCherry inh -14%, Cycloheximide cs 31*, LASV entry inh 21%, Vaccinia Venus -6% and Marburg entry inh inconclusive.
For COc1ccc(NC(=O)c2cc([N+](=O)[O-])ccc2N2CCCCC2)cc1 the results were Shiga inhibitor -10, VACV mCherry inh inconclusive, Cycloheximide cs -9, LASV entry inh -2%[46.1 µM], Vaccinia Venus -20% and Marburg entry inh -23%[46.1 µM].
For COc1cccc(C(=O)N2CCC[C@H]2C(=O)N2CCC[C@H]2C(=O)NCc2ccncc2)c1 the results were VACV mCherry inh 0% and Vaccinia Venus 11%.
For O=C(Nc1ncccn1)c1cc(-c2cccc(Br)c2)nc2ccccc12 the results were Shiga inhibitor 14, VACV mCherry inh -29%, Cycloheximide cs -1, LASV entry inh -3%, Vaccinia Venus -24% and Marburg entry inh inconclusive.
For CN(C(=O)CSc1nc(N)c2c3c(sc2n1)CSC(C)(C)C3)c1ccccc1 the results were Shiga inhibitor -9, VACV mCherry inh -29%, Cycloheximide cs -4, LASV entry inh inconclusive, Vaccinia Venus -23% and Marburg entry inh -16%.
Cc1nc(NC(=O)CSc2nnnn2C)sc1C was read as Shiga inhibitor 71*, Cycloheximide cs 40*, LASV entry inh 12% and Marburg entry inh 17%.
For COc1ccc(-c2nnc3sc(COc4ccc(C)cc4)nn23)cc1 the results were Shiga inhibitor 16, Cycloheximide cs -5, LASV entry inh 13µM*, Vaccinia Venus -5% and Marburg entry inh -1%.
Screening CCOC(=O)Nc1ccc2nc(N3CCCCCC3)sc2c1 returned Shiga inhibitor 126*, VACV mCherry inh -23%, Cycloheximide cs 34* and Vaccinia Venus inconclusive.
O=C(N/N=C\C=C\c1ccc2c(c1)OCO2)C1COc2ccccc2O1 (stereo unspecified) was read as Shiga inhibitor 5, Cycloheximide cs 11, LASV entry inh -22% and Marburg entry inh 1%.
CCN1CCCC1CNC(=O)C1CCN(Cc2nc(-c3cccc(Br)c3)oc2C)CC1 (stereo unspecified) was read as Shiga inhibitor -8, VACV mCherry inh inactive, Cycloheximide cs 2, LASV entry inh 11µM*, Vaccinia Venus -27% and Marburg entry inh 3.5µM*.
Clc1ccc(CSc2nnc(-c3ccc4c(c3)OCO4)o2)cc1 was read as Shiga inhibitor -8, Cycloheximide cs 1, LASV entry inh 1%, Vaccinia Venus -29% and Marburg entry inh inconclusive.
For COC(=O)c1ccc(NC(=O)C(=O)c2cccn2C)cc1 the results were Shiga inhibitor 54*, VACV mCherry inh -26%, Cycloheximide cs 29* and Vaccinia Venus -11%.
Screening CCC(C)NC(=O)c1cc(-c2ccccc2O)on1 (stereo unspecified) returned Shiga inhibitor 84*, VACV mCherry inh inactive, Cycloheximide cs 52* and Vaccinia Venus -8%.
For c1ccc(C2NCCc3c2[nH]c2ccccc32)cc1 (stereo unspecified) the results were Marburg entry inh 23%[14.2 µM].
COCCNC(=O)c1cc2sccc2n1C was read as Shiga inhibitor -2, VACV mCherry inh inactive, Cycloheximide cs 0 and Vaccinia Venus -15%.
Screening CN1CCN(CC(=O)N2CCn3c4c(c5cc(C6CCCCC6)ccc53)CCCC42)CC1 (stereo unspecified) returned Shiga inhibitor 1, VACV mCherry inh 11µM*, Cycloheximide cs -2, LASV entry inh inconclusive, Vaccinia Venus inconclusive and Marburg entry inh inconclusive.
For COc1cc(C2C=C(C34CC5CC(CC(C5)C3)C4)NC(=S)N2)cc(OC)c1OC (stereo unspecified) the results were Shiga inhibitor -9, VACV mCherry inh -11%, Cycloheximide cs 2, LASV entry inh inconclusive, Vaccinia Venus inconclusive and Marburg entry inh inconclusive.
`CCS(=O)(=O)N1Cc2ccccc2CC1C(=O)Nc1nc2ccc(C)cc2s1` (stereo unspecified) gave Shiga inhibitor 68*, VACV mCherry inh -10%, Cycloheximide cs 39*, LASV entry inh inconclusive, Vaccinia Venus -21% and Marburg entry inh inconclusive.
For O=C(N/N=C\c1ccc([N+](=O)[O-])o1)C1COc2ccccc2O1 (stereo unspecified) the results were Shiga inhibitor 67*, VACV mCherry inh inconclusive, Cycloheximide cs 22*, LASV entry inh inconclusive, Vaccinia Venus inconclusive and Marburg entry inh inconclusive.
Screening O=C(NNC(=O)c1cc2ccccc2cc1O)c1cccs1 returned Shiga inhibitor 109*, VACV mCherry inh -14%, Cycloheximide cs 45*, LASV entry inh 11%[46.1 µM], Vaccinia Venus -9% and Marburg entry inh inconclusive.
Oc1cc(-c2nc3ccccc3s2)cc2c1OCCN(Cc1cccn1-c1ccc(Cl)cn1)C2 was read as VACV mCherry inh -7% and Vaccinia Venus -1%.

Compound activity (PubChem BioAssay)
